Source: PubChem BioAssay (National Center for Advancing Translational Sciences (NCATS))
Sampled rows, rich in hits. Any-hit rate of the full collection: about 22%.
Shiga toxin inh = blocks Shiga toxin action in Vero cells. Vero cells, Shiga toxin protein synthesis inhibition reporter. inhibition, % at 38.7 µM. 9.2% of 290,000 active; in the data active = inhibition mostly above about 28%, no sharp cut-off; inactive = mostly below about 43%; also: 0% is about no effect
Cycloheximide cs = counter-screen for Shiga toxin inhibitors: cycloheximide protein synthesis inhibition. cell reporter, cycloheximide protein synthesis inhibition counterscreen. max response, %. 12% of 300,000 active; in the data active = max response mostly above about 13%, no sharp cut-off; inactive = mostly below about 14%; also: read at 38.3 µM for the half of the compounds with a filed dose; 0% is about no effect
LmPK inhibitor = blocks Leishmania mexicana pyruvate kinase activity. Q27686. purified LmPK, Kinase-Glo ATP luminescence, 1 h. Potency, µM (series often up to 57.5 µM), for inactives: at the top dose activity change, negative = inhibition, most hits filed as inhibitors. 0.37% of 290,000 active. AID 1721; also: potency is read from the fitted curve at half-maximal effect; % is scaled to controls: 0 for no effect and ±100 for the full control effect
Target sequence (Q27686 whole entry, looked up): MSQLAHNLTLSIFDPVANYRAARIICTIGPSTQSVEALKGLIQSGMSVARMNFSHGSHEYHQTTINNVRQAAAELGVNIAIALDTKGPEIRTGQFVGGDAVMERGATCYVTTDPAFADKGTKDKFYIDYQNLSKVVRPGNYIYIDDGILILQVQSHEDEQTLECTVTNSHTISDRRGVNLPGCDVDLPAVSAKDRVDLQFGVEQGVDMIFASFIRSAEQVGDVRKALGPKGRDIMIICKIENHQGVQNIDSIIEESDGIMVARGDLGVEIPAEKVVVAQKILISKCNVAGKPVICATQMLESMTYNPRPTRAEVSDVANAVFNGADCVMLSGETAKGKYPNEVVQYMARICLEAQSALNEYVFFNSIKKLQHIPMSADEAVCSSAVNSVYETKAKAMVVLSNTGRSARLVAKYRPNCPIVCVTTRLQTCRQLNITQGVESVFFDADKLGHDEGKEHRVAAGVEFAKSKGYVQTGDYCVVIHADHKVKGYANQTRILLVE
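ATP generated from ADP (0.1 mM) and PEP (0.5 mM) by 0.1 nM LmPK over 1 h at room temperature (pH 7.2 imidazole buffer) was detected by coupled luciferase luminescence. Values were normalized to uninhibited and no-enzyme wells.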
Pf growth 48h = inhibits P. falciparum growth in the first generation, 48 h. 5.9% of 310,000 active. P. falciparum luciferase growth in erythrocytes, 48 h. Potency, µM (doses to about 28.7 µM), inactives show top-dose activity change, negative = inhibition, usual class: inhibitors. AID 504832; also: potency is read from the fitted curve at half-maximal effect; % is scaled to controls: 0 for no effect and ±100 for the full control effect
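Luciferase-expressing P. falciparum in infected erythrocytes (2% hematocrit, 0.1% parasitemia final) in RPMI 1640/0.5% Albumax were exposed to compound for 48 hours at 37 C, 5% CO2; growth read as luminescence.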
Pf growth 96h = inhibits malaria parasite growth, 96 h; Potency, µM (series often up to 28.7 µM), for inactives: at the highest dose activity change, negative = inhibition, usual class: inhibitors; 6.9% of 320,000 active; P. falciparum luciferase reporter growth, 96 h; also: potency is read from the fitted curve at half-maximal effect; % is scaled to controls: 0 for no effect and ±100 for the full control effect
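Parasite growth measured via integrated firefly luciferase reporter in P. falciparum. Infected erythrocytes at 2% hematocrit, 0.05% parasitemia final were treated 96 hours at 37 C under 5% CO2, and luminescence was read.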
Starred values were filed as active, the others as inactive; i = inactive; ? = inconclusive; nt = no result shown; + = active, no number; [ ] = dose if it differs, or a comment. Unless noted, calls follow the shape of the dose curve; as a rule, active = well fitted inhibition curve with a large enough effect; inconclusive = small, poorly fitted or top-dose-only effect, or another doubt; inactive = no such curve, though single readings can be large or run the other way.

SMILES | Shiga toxin inh | Cycloheximide cs | LmPK inhibitor | Pf growth 48h | Pf growth 96h
COCCNC(=O)c1ccccc1NC(=O)CSc1ccc(C)cc1 | 2 | -3 | 2% | -11% | -81%
CC(C)c1ccc(CNCCCSc2ncccn2)cc1 | -11 | 1 | -1% | 5% | 13µM*
CCn1c(SCC(=O)N2CCOCC2)nnc1-c1cccs1 | 27 | 6 | 2% | -3% | 12µM*
Cc1cc(CNC(=O)CC2C(=O)NCCN2Cc2ccccc2C(F)(F)F)on1 (stereo not drawn) | -4 | 2 | 16% | ? | -3%
CN(C)c1ccc(S(=O)(=O)N2CCCCC2)cc1NC(=O)COc1ccccc1F | 16 | -5 | 2% | ? | -14%
CCOC(=O)c1nnsc1NC(=O)Nc1ccc(OC)cc1 | -7 | -3 | -9% | 4.1µM* | 27%
Cc1cccc(-c2nc(CS(=O)CC(=O)NC3CCCC(C)C3C)c(C)o2)c1 (stereo not drawn) | 12 | 5 | -1% | 41% | 51%
O=C(N/N=C/c1ccc(OC(F)F)cc1OC(F)F)NC1CCCCC1 | 29 | 3 | -1% | 10µM* | ?
Cc1ccc(C)c(C(=O)OCC(=O)Nc2cccc(S(=O)(=O)N3CCCCC3)c2)c1 | nt | nt | nt | 10µM* | 10µM*
COc1cccc(N2CCN(c3nc(C)cc(=O)[nH]3)CC2)c1 | -2 | -3 | -1% | 3% | 0%
Cc1ccc(NC(=O)CSc2ccc(C(N)=O)cc2[N+](=O)[O-])cc1 | 43* | 27 | -1% | 57% | 29%
Cc1ccc(-n2nc(C)c3c(-c4cccs4)c(C#N)c(N)nc32)cc1 | 4 | 22 | 2% | ? | ?
COc1cc2[nH]c(Cl)c([N+](=O)[O-])c2cc1OC | -3 | -1 | 2% | -1% | 3%
O=C(CN(C(=O)CCC(=O)Nc1nccs1)c1ccccc1F)NCc1ccccc1 | -6 | -1 | -2% | -8% | -2%
C=CCN1CC(=O)N2C(c3ccccc3)c3[nH]c4ccccc4c3C[C@H]2C1=O (stereo partly drawn) | -9 | 18 | 1% | ? | ?
COc1cccc(OC)c1C(=O)NCCOc1cc(C)cc(C)c1 | -10 | -2 | -4% | -14% | i
CCOC(=O)CSc1nc2c(c(=O)n1-c1ccc(OC)cc1)SCC2 | -4 | -2 | -3% | -13% | -3%
Cc1ccc(C(=O)CSc2nnc3ccccn23)c(C)c1 | 35 | 27* | -8% | 92% | 113%
COCCNc1ncnc2c1cnn2-c1ccc(Cl)cc1 | 73* | 43* | 0% | nt | nt
Nc1nc2ccc(N3CCOCC3)cc2s1 | 32* | 34* | -4% | 32% | -30%
O=C(Cc1cccs1)N1CCN(C(=O)C2CCCO2)CC1 (stereo not drawn) | 4 | -1 | 2% | 9% | nt
O=C(/C=C/c1ccc([N+](=O)[O-])s1)N1CCCCC1 | 17 | 24* | 5% | ? | ?
C#CCOCCOCCOCCNc1nc(N2CCN(C(=O)[C@H](Cc3cc4ccccc4[nH]3)n3cc([C@@H](N)CC(C)C)nn3)CC2)nc(N2CCN(C(=O)[C@H](Cc3cc4ccccc4[nH]3)n3cc([C@@H](N)CC(C)C)nn3)CC2)n1 | 20 | 1 | 2% | 2.6µM* | 4.1µM*
Cc1ccc(S(=O)(=O)c2nnn3c2nc(N2CCOCC2)c2ccccc23)c(C)c1 | -4 | -1 | 2% | ? | 14%
C/C(=N\NC(=O)c1ccncc1)c1cc2ccccc2o1 | 14 | -1 | -2% | 0% | 13%
SMILES | Shiga toxin inh | Cycloheximide cs | LmPK inhibitor | Pf growth 48h | Pf growth 96h
C=CCN(C(=O)c1cccc(C(F)(F)F)c1)C1(C(=O)Nc2ccccc2)CCN(C(C)C)CC1 | -9 | -4 | -4% | ? | 7.4µM*
Cc1cccnc1NC(=O)CNC(=O)COc1ccccc1 | nt | nt | nt | 18% | 26%
CSc1ccc(S(=O)(=O)N2CCC(C(=O)NCc3ccco3)CC2)cc1 | 27 | 0 | -1% | 1.7µM* | ?
CC(Cl)C(=O)Nc1cc(C(F)(F)F)ccc1N1CCOCC1 (stereo not drawn) | 19 | -2 | 1% | ? | ?
Cc1c2cnn(CC(=O)NCCCN3CC(C)CC(C)C3)c(=O)c2c(C)n1Cc1ccccc1Cl (stereo not drawn) | -6 | -1 | 4% | 6.6µM* | 6%
O=C(/C=C/c1ccc(Cl)cc1)NC(=S)Nc1ccc(CN2CCOCC2)cc1 | 1 | -13 | 0% | -15% | ?
C#CCNC(=O)C1=C[C@@H](c2cn(C(C)=O)c3ccccc23)C[C@@H](OCc2ccc(CO)cc2)O1 | 17 | -2 | 4% | 8.3µM* | 6.6µM*
Cc1ccc(NC(=O)CSc2ccc3nnc(-c4ccccn4)n3n2)cc1 | 5 | -2 | -8% | ? | 13µM*
CC1CCCCN1C(=O)CN(C)S(=O)(=O)c1cccc2nsnc12 (stereo not drawn) | 1 | 3 | 0% | 12% | 47%
COc1ccc(OC)c(S(=O)(=O)N/N=C\c2cn(CC(N)=O)c3ccccc23)c1 | -36 | 2 | -7% | 6% | 3%
Oc1ccccc1CNc1ccc2c(c1)OCCO2 | 67* | 41* | -4% | 144% | 70%
Cc1ccc(C)c(NC(=S)N/N=C2/CCCCc3ccccc32)c1 | 11 | 7 | 4% | 8.3µM* | 4.1µM*
CC1(C)CC(=O)C2=C(C1)Oc1ncn(CCCn3ccnc3)c(=N)c1C2c1ccccc1 (stereo not drawn) | -6 | -6 | -3% | ? | ?
Cc1ccc(S(=O)(=O)N2CCN(c3nc(C)nc4sc5c(c34)CCC(C)C5)CC2)cc1 (stereo not drawn) | -16 | -4 | 0% | ? | 7.4µM*
Cc1ccc(-n2nc3c(=O)n(CCCC(=O)N4CCC(C(N)=O)CC4)nc(C)c3c2C)cc1 | -4 | 7 | -7% | 10µM* | ?
CC1(C#CC[N+]2(C)CCCCC2)CCC2C(O1)c1ccccc1OC2(C)C (stereo not drawn) | -17 | -6 | -4% | 12µM* | 3.7µM*
CC(C)(C)C(=O)COC(=O)c1c2c(nc3ccccc13)CCC2 | -16 | 6 | -1% | -2% | -17%
COc1ccc(S(=O)(=O)N2CCC(C(=O)NC3CCCC3)CC2)cc1C | -12 | -2 | -5% | ? | -21%
CCc1nnc(NC(=O)CN2C(=O)/C(=C/c3cc(OC)c(OC)c(OC)c3)SC2=S)s1 | -4 | -1 | -1% | -2% | 32%
CC(C)(C)CC(C)(C)c1ccc(O)c(Cc2ccc(Cl)cc2Cl)c1 | nt | nt | nt | 1.9µM* | 3µM*
CC1(C)CC(NC(=O)COc2ccc(Br)cc2Cl)CC(C)(C)N1 | -18 | 3 | -11% | -9% | -22%
CCc1c(O)nc(SCC(=O)N(CC)CC)[nH]c1=O | 3 | -6 | 2% | ? | 13µM*
CNC(=S)N1CCN=C1Nc1nc(C)cc(C)n1 | 23 | 8 | 0% | 17% | ?
Cc1ccc(NC(=O)c2noc3c2CCCCC3)cc1C | 107* | 43* | -2% | 340% | ?
N/C(=N\NC(=O)Nc1ccc(Cl)cc1)c1ccccn1 | 88* | 39* | 0% | 140% | 203%
O=C(CNC(=O)c1ccccc1)c1ccccc1 | nt | nt | nt | 106% | 202%
CC=CC1=C(C(=O)O)N2C(=O)[C@H](NC(=O)[C@H](N)c3ccc(O)cc3)[C@@H]2SC1 | -10 | -3 | nt | -9% | ?
CCCN1CCC(=O)N(C(CSc2ccc(Br)cc2)c2ccccc2)CC1 (stereo not drawn) | 77* | 50* | nt | nt | nt
Cc1ccc2oc(=O)c3cc(C(=O)NCCCN4CCc5ccccc5C4)sc3c2c1 | -14 | -2 | 3% | -17% | 12µM*
